Among the data in PubChem BioAssay (NCI) are growth values, retold here.

Test systems include NCI-H23 lung; NCI-H226 lung; HOP-62 NSCLC; NCI-H460 lung; A549/ATCC NSCLC; 786-0 renal; DU-145 prostate; NCI-H522 lung; COLO 205 colon.
Assay in all cases: NCI-60 one-dose screen, 48 h (100 = growth as untreated, 0 = no growth, -100 = all killed)
What all share (details): 10 µM unless noted

Molecules are shown by their SMILES. About 83,000 compounds went through this panel and 20% of them were active in at least one assay; those are over-represented in the sample as a whole.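 Each cell line was grown in a 96-well plate and treated with one concentration of compound for 48 hours. Values below 10 were considered active.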 A number with no mark means an inactive call. Activity calls are given as the source filed them.

Take `COc1cc(-c2cc(C(=O)Nc3nc4ccccc4s3)nc3cc(-c4ccccc4)nn23)cc(OC)c1OC`: the growth with NCI-H23 lung is 49.1%; in the assay with NCI-H226 lung, 70.2%; with HOP-62 NSCLC, 46.6%; with NCI-H460 lung, 79.3%; in the assay with A549/ATCC NSCLC, 77.5%; in the assay with 786-0 renal, 81.6%. For the same compound, the growth in the assay on DU-145 prostate is 51.5%.
For `CC(C)(C)c1ccc(S(=O)(=O)O)s1`, the growth was 115% with NCI-H23 lung; 107% in the assay with NCI-H226 lung; 99% with HOP-62 NSCLC; 106% in the assay on NCI-H460 lung; 89.6% in the assay with NCI-H522 lung; 99.2% with A549/ATCC NSCLC. Also, the growth was 95.6% with 786-0 renal and 108% in the assay on DU-145 prostate.
Consider `COc1ccc(-c2csc(NC(=O)c3cc(OC)c(OC)c(OC)c3)n2)cc1`, for which the growth in the assay with NCI-H23 lung was 114%; with NCI-H226 lung, 94.1%; in the assay on HOP-62 NSCLC, 91.2%; in the assay on NCI-H460 lung, 103%; in the assay on NCI-H522 lung, 107%; in the assay with A549/ATCC NSCLC it was 102%. The results for the growth in the assay with 786-0 renal, in the assay with COLO 205 colon and in the assay on DU-145 prostate were 102%, 105% and 112%, respectively.
For the compound `COc1ccc(C2CC(c3cccc(Nc4ccnc5cc(Cl)ccc45)c3)=NN2C=O)cc1` (centres undefined), the growth with NCI-H23 lung was 10.7%; with NCI-H226 lung it was 46.3%; in the assay with HOP-62 NSCLC, 27%; in the assay on NCI-H460 lung it was 11.2%; with NCI-H522 lung, -35.5% (active); in the assay on A549/ATCC NSCLC, 25.5%. The growth in the assay with 786-0 renal was 34.7%; in the assay on COLO 205 colon it was -44.3% (active); in the assay with DU-145 prostate, 2.95% (active).
Consider `CC(C)c1nc(N(C)S(C)(=O)=O)nc(-c2ccc(F)cc2)c1/C=C/[C@@H](O)C[C@@H](O)CC(=O)O`, for which the growth in the assay with NCI-H23 lung is 109%; in the assay with NCI-H226 lung, 105%; in the assay on HOP-62 NSCLC it was 108%; in the assay on NCI-H460 lung it was 118%; in the assay on NCI-H522 lung it was 69.9%; in the assay with A549/ATCC NSCLC, 97.9%. The figures for the growth in the assay on 786-0 renal and in the assay with DU-145 prostate were 106% and 103%, respectively.
For `Fc1ccc(-c2nnc(/C=C/c3cn(-c4ccccc4)nc3-c3ccccc3)o2)cc1`, the growth with NCI-H23 lung was 88%; in the assay with NCI-H226 lung, 92.8%; in the assay on HOP-62 NSCLC, 87.4%; in the assay on NCI-H460 lung it was 78.6%; in the assay with NCI-H522 lung it was 85.3%; in the assay with A549/ATCC NSCLC it was 75.2%. The growth in the assay on 786-0 renal is 89.8%; in the assay on COLO 205 colon it was 94.2%; in the assay with DU-145 prostate, 110%.
In the case of `O=C(O)c1ccccc1C(=O)OC1CCCC2CCCC21` (centres undefined), the growth in the assay on NCI-H23 lung is 95.1%; with NCI-H226 lung, 101%; in the assay with HOP-62 NSCLC, 98.2%; with NCI-H460 lung, 112%; with NCI-H522 lung it was 107%; with A549/ATCC NSCLC, 101%. In addition, the figures for the growth with 786-0 renal, in the assay with COLO 205 colon and with DU-145 prostate were 116%, 117% and 103%, respectively.
Regarding `CC/C(=C\c1ccc(N(C)C)cc1)c1ccncc1`, the growth in the assay with NCI-H23 lung was 63.3%; in the assay on NCI-H226 lung it was 74.8%; with HOP-62 NSCLC, 46.6%; in the assay on NCI-H460 lung, 14.3%; with A549/ATCC NSCLC, 43.5%; with 786-0 renal, 54.6%. Further, the growth in the assay with COLO 205 colon is 36.1%; in the assay on DU-145 prostate, 85%.
Turning to `CCC(O)C(C)(C)C` (centres undefined), the growth was 102% in the assay on NCI-H23 lung; 106% in the assay on NCI-H226 lung; 115% in the assay with HOP-62 NSCLC; 105% in the assay on NCI-H460 lung; 106% with NCI-H522 lung; 94.2% in the assay with A549/ATCC NSCLC. Besides, the growth in the assay with 786-0 renal is 111%; with COLO 205 colon, 114%; in the assay with DU-145 prostate, 108%.
With `O=c1c(O)cccn1CCCNCCCN(CCCn1cccc(O)c1=O)CCCn1cccc(O)c1=O`, the growth was 97.7% in the assay on NCI-H23 lung; 95% with NCI-H226 lung; 106% with HOP-62 NSCLC; 99% in the assay with NCI-H460 lung; 117% in the assay with NCI-H522 lung; 105% in the assay with A549/ATCC NSCLC. In addition, the results for the growth with 786-0 renal, with COLO 205 colon and with DU-145 prostate were 107%, 125% and 112%, respectively.
Turning to `COc1ccc(-c2cc(Cc3cccs3)c(=O)n(Cn3cncn3)n2)cc1`, the growth is 102% with NCI-H23 lung; 96.3% with NCI-H226 lung; 110% in the assay on HOP-62 NSCLC; 112% in the assay on NCI-H460 lung; 91.6% in the assay with NCI-H522 lung; 97.3% in the assay on A549/ATCC NSCLC. Besides, the growth is 104% in the assay with 786-0 renal, 117% in the assay with COLO 205 colon and 124% with DU-145 prostate.
In the case of `Cc1nn(-c2ccccc2)c2ncc3c(c12)C(=O)N(Cc1ccccc1)C3=O`, the growth was 63.9% in the assay with NCI-H23 lung; -14.2% (active) with NCI-H226 lung; 1.26% (active) with HOP-62 NSCLC; 4.79% (active) in the assay on NCI-H460 lung; 59.9% in the assay on NCI-H522 lung; 13.9% with A549/ATCC NSCLC. The values for the growth in the assay on 786-0 renal, with COLO 205 colon and in the assay with DU-145 prostate were -4.88% (active), 32.9% and 98.9%, respectively.
With `CCOC(=O)C1C(=O)OC2CCCCC21` (centres undefined), the growth was 101% with NCI-H23 lung; 113% with NCI-H226 lung; 127% with HOP-62 NSCLC; 110% in the assay on NCI-H460 lung; 108% in the assay with NCI-H522 lung; 102% in the assay on A549/ATCC NSCLC. The growth with 786-0 renal was 100%; in the assay on COLO 205 colon it was 120%.
On to `CC(C)[C@]12O[C@H]1[C@@H]1O[C@]13[C@]1(O[C@H]1C[C@H]1C4=C(CC[C@@]13C)C(=O)OC4)[C@@H]2OC(=O)CN(C)C`, for which the growth in the assay on NCI-H23 lung was -19.4% (active); in the assay on NCI-H226 lung it was 10.6%; with HOP-62 NSCLC it was 19.2%; with NCI-H460 lung it was 0.675% (active); in the assay with NCI-H522 lung it was -41.8% (active); in the assay on A549/ATCC NSCLC, 18.4%. Further, the growth in the assay on 786-0 renal is 12.9%; in the assay with DU-145 prostate, 3.28% (active).
